Assay [1] in a line: qHTS of pediatric cancer cell lines to identify multiple opportunities for drug repurposing: Primary screen for A673 cells (AID 1347092). Also: nearly all actives have a fitted effect of over 45% in size. Also: potency is read from the fitted curve at half-maximal effect. In short, it runs like this: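 Titration-based qHTS on A673 cells: MIPE compounds spanned 11 points (0.78 nM to 46 µM final), NPC compounds 8 points (0.59 nM to 46 µM final). Viability after 48 h was measured by ATP luminescence.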
Background: qHTS replaces the single test concentration by a dilution series.

Assay [2] in a line: qHTS of pediatric cancer cell lines to identify multiple opportunities for drug repurposing: Primary screen for SK-N-MC cells (AID 1347093). Also: potency is read from the fitted curve at half-maximal effect. Put shortly: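 Metabolically active cells were quantified by ATP-dependent luminescence (CellTiter-Glo, 15 min at room temperature) following 48 h treatment. Cells had been plated at 500-1,000 per well and settled for 5 h beforehand.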
Assay [3] is described as follows: qHTS of pediatric cancer cell lines to identify multiple opportunities for drug repurposing: Primary screen for NB-EBc1 cells (AID 1347095). Also: potency is read from the fitted curve at half-maximal effect. In short, it runs like this: (§1)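 Phenotypic viability qHTS, 48 h compound exposure, CellTiter-Glo luminescence read-out; multi-concentration dosing so that potency and efficacy derive directly from the primary screen's curves.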

Assay [4] can be described thus: qHTS of pediatric cancer cell lines to identify multiple opportunities for drug repurposing: Primary screen for U-2 OS cells (AID 1347096). Also: nearly all actives have a fitted effect of over 50% in size. In short, it runs like this: (§2)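 Viability after 48 h compound treatment at 37C, 500-1,000 cells/well, read as ATP luminescence with CellTiter-Glo. Primary screens used 11-point (MIPE, 0.78 nM-46 µM) or 8-point (NPC, 0.59 nM-46 µM) final concentrations; follow-up screens used 11-point dilutions.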

Assay [5] can be described thus: qHTS of pediatric cancer cell lines to identify multiple opportunities for drug repurposing: Primary screen for SK-N-SH cells (AID 1347098). Also: nearly all actives have a fitted effect of over 65% in size. Also: potency is read from the fitted curve at half-maximal effect. Put shortly: (§3)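 Cells (500-1,000/well) rested 5 h, then received compounds for 48 h; metabolically active cells were measured by CellTiter-Glo luminescence. Final concentrations spanned up to 46 µM (MIPE, 11-point) or 0.59 nM-46 µM (NPC, 8-point) in primary screens, 11-point in follow-ups.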

A short description of assay [6]: qHTS of pediatric cancer cell lines to identify multiple opportunities for drug repurposing: Primary screen for NB1643 cells (AID 1347099). Also: nearly all actives have a fitted effect of over 50% in size. In short, it runs like this: as §1
The nature of assay [7]: qHTS of pediatric cancer cell lines to identify multiple opportunities for drug repurposing: Primary screen for BT-12 cells (AID 1347101). Also: nearly all actives have a fitted effect of over 25% in size. Also: potency is read from the fitted curve at half-maximal effect. Put shortly: as §3
Assay [8] in a line: qHTS of pediatric cancer cell lines to identify multiple opportunities for drug repurposing: Primary screen for Rh18 cells (AID 1347102). Also: nearly all actives have a fitted effect of over 65% in size. In short, it runs like this: as §2
Assay [9] can be described thus: qHTS of pediatric cancer cell lines to identify multiple opportunities for drug repurposing: Primary screen for OHS-50 cells (AID 1347103). Also: nearly all actives have a fitted effect of over 40% in size. Also: potency is read from the fitted curve at half-maximal effect. Put shortly: as §3
Assay [10] is described as follows: qHTS of pediatric cancer cell lines to identify multiple opportunities for drug repurposing: Primary screen for RD cells (AID 1347104). Also: nearly all actives have a fitted effect of over 55% in size. In short, it runs like this: as §1
Assay [11] in a line: qHTS of pediatric cancer cell lines to identify multiple opportunities for drug repurposing: Primary screen for MG 63 (6-TG R) cells (AID 1347105). Also: nearly all actives have a fitted effect of over 50% in size. Also: potency is read from the fitted curve at half-maximal effect. In short, it runs like this: as §1
Assay [12] is described as follows: qHTS of pediatric cancer cell lines to identify multiple opportunities for drug repurposing: Primary screen for control Hh wild type fibroblast cells (AID 1347106).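 Also: series mostly up to about 46 µM; a drop in luminescence marks cytotoxicity and a rise apparent proliferation; nearly all actives have a fitted effect of over 55% in size.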 Put shortly:
as §2

The nature of assay [13]: qHTS of pediatric cancer cell lines to identify multiple opportunities for drug repurposing: Primary screen for Rh30 cells (AID 1347107). Also: series mostly up to about 46 µM; nearly all actives have a fitted effect of over 75% in size. Put shortly: as §2
Assay [14] in a line: qHTS of pediatric cancer cell lines to identify multiple opportunities for drug repurposing: Primary screen for Rh41 cells (AID 1347108).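 Also: series mostly up to about 46 µM; luminescence drop marks cytotoxic hits; nearly all actives have a fitted effect of over 70% in size.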 Put shortly:
as §1

Assay [15] can be described thus: qHTS of pediatric cancer cell lines to identify multiple opportunities for drug repurposing: Primary screen for SJ-GBM2 cells (AID 1347091). Also: potency is read from the fitted curve at half-maximal effect. Put shortly:
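Viability measured as metabolically active cells via CellTiter-Glo luminescence following 48 hours of compound exposure, 11-point dilutions in confirmatory testing. 500-1,000 cells/well plated 5 hours before dosing; controls were DMSO and 2.3 µM bortezomib.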

A short description of assay [16]: qHTS of pediatric cancer cell lines to identify multiple opportunities for drug repurposing: Primary screen for Saos-2 cells (AID 1347097). Also: nearly all actives have a fitted effect of over 40% in size. Also: potency is read from the fitted curve at half-maximal effect. Put shortly:
as §1

Assay [17] can be described thus: qHTS of pediatric cancer cell lines to identify multiple opportunities for drug repurposing: Primary screen for LAN-5 cells (AID 1347100). Also: potency is read from the fitted curve at half-maximal effect. In short, it runs like this:
as §2

Assay [18] is described as follows: qHTS of pediatric cancer cell lines to identify multiple opportunities for drug repurposing: Primary screen for BT-37 cells (AID 1347094). Also: series mostly up to about 57 µM. In short, it runs like this:
as §1

A short description of assay [19]: qHTS of pediatric cancer cell lines to identify multiple opportunities for drug repurposing: Confirmatory screen for NB1643 cells (AID 1347109). Also: nearly all actives have a fitted effect of over 45% in size. In short, it runs like this:
as §2

Where “and” joins values, the source holds several entries; their conditions need not be identical. Identical values can stand only once. Results filed as inconclusive are left out. Calls of active or inactive are those of the source. Calls follow the shape of the dose curve; as a rule, active = well fitted curve in the direction sought with a large enough effect; inconclusive = small, poorly fitted or top-dose-only effect, or another doubt; inactive = no such curve, though single readings can be large; an effect the other way counts as inactive or inconclusive.

For eleven compounds, Potency results are on record in PubChem BioAssay (NCATS).

With `CCCCN(CCCC)CCC(O)c1cc2c(Cl)cc(Cl)cc2c2cc(C(F)(F)F)ccc12` (configuration not stated), the Potency result in assay [1], in assay [3], in assay [4], in assay [5], in assay [6] and in [7] was “inactive” each time. The Potency result in assay [8], in assay [10], in [11], in [12], in [13] and in [14] was “inactive” each time. Also, the Potency in [2] was 11.9 µM (active) and 33.2 µM (active); in assay [9], 30.6 µM (active).
Turning to `CCCS(=O)c1ccc2nc(NC(=O)OC)[nH]c2c1` (configuration not stated), the Potency in assay [15] is 21.1 µM (active) and 18.7 µM (active); in assay [2] it was 7.5 µM (active) and 18.7 µM (active); in assay [3] it was 10.5 µM (active); in assay [16], 13.3 µM (active); in assay [17] it was 16.8 µM (active); in assay [9] it was 27.3 µM (active). The Potency in [11] is 13.3 µM (active) and 18.7 µM (active). Besides, the Potency result in assay [4], in [6] and in [12] was “inactive” in each case.
On to `CC(=O)N1CCN(c2ccc(OC[C@H]3CO[C@](Cn4ccnc4)(c4ccc(Cl)cc4Cl)O3)cc2)CC1`, for which the Potency was 23.5 µM (active) in [2], 33.2 µM (active) in [16], 18.7 µM (active) in assay [17] and 24.3 µM (active) in [7]. Besides, the Potency entry in assay [4], in assay [5], in [6] and in assay [12] was “inactive” each time.
Turning to `CS(=O)(=O)OCCCCOS(C)(=O)=O`, the Potency result in assay [15], in assay [18], in assay [4], in [5], in [6] and in assay [17] was “inactive” throughout. The Potency result in assay [7], in assay [8], in assay [9], in [10], in [11] and in assay [12] was “inactive” each time. The Potency result in [13], in assay [14] and in assay [19] was “inactive” each time.
On to `Cc1cc2cc3c(C)cc(=O)oc3c(C)c2o1`, for which the Potency result in assay [15], in assay [18], in assay [3], in [4], in [16] and in assay [17] was “inactive” each time. The Potency result in [7], in assay [8], in assay [9], in assay [11], in assay [12] and in [13] was “inactive” in each case.
In the case of `CCOC(=O)C1=C(O)C(=O)N(Cc2ccccc2)C1`, the Potency result in assay [15], in assay [2], in assay [3], in assay [4], in assay [16] and in [5] was “inactive” throughout. Moreover, the Potency result in assay [6], in assay [17], in assay [7], in assay [8], in assay [9] and in assay [10] was “inactive” throughout. In addition, the Potency result in [11], in assay [12], in assay [13] and in assay [14] was “inactive” each time.
Regarding `O=C1NC(=O)C(c2ccccc2[N+](=O)[O-])=C1Nc1ccc(O)c(Cl)c1`, the Potency in assay [1] is 5.9 µM (active); in assay [2] it was 0.118 µM (active). Also, the Potency result in assay [18], in assay [3], in [4], in [16], in assay [7] and in [8] was “inactive” in each case. Besides, the Potency result in assay [9], in assay [10], in [12], in assay [13] and in assay [14] was “inactive” each time.
On to `O=c1c(O)c(-c2cc(O)c(O)c(O)c2)oc2cc(O)cc(O)c12`, for which the Potency result in assay [15], in assay [3], in assay [4], in assay [5], in assay [6] and in [17] was “inactive” throughout. Moreover, the Potency result in assay [7], in [8], in assay [10], in [12] and in assay [13] was “inactive” in each case.
For `C[C@@H](c1ncncc1F)[C@](O)(Cn1cncn1)c1ccc(F)cc1F`, the Potency entry in assay [15], in assay [18], in [3], in assay [4], in assay [5] and in [6] was “inactive” in each case. Further, the Potency result in [17], in assay [7], in assay [8], in [10], in assay [12] and in [13] was “inactive” in each case.
Take `OC(CN1CCN(c2cccc(Cl)c2)CC1)C(c1ccccc1)c1ccccc1` (configuration not stated): the Potency in assay [1] is 18.7 µM (active); in assay [2], 10.5 µM (active); in [16], 18.7 µM (active); in assay [5], 15.2 µM (active); in [9], 24.3 µM (active). The Potency entry in assay [4], in assay [8], in assay [12], in [13] and in [14] was “inactive” throughout.
Regarding `CCN(CC)CCOc1ccc(Cc2ccccc2)cc1`, the Potency entry in assay [2], in [3], in [4], in assay [16], in assay [6] and in [7] was “inactive” throughout. The Potency entry in assay [8], in assay [11], in assay [12], in assay [13] and in assay [14] was “inactive” throughout.
